Laboratory results: PubChem BioAssay (NCI)
Compounds without any hit were thinned out: in the full panel of roughly 83,000, 20% have a hit.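 Interpretation: 100, growth as untreated; towards 0, rising growth inhibition; 0, no net growth; 0 to -100, cell death. Compounds scoring below 10 were considered active.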 Activity calls are given as the source filed them.

Tests used:
Assay in all cases: NCI-60 one-dose screen, 48 h (100 = growth as untreated, 0 = no growth, -100 = all killed)
Conditions in all cases: 10 µM
HT29 colon = system: HT29 colon
SNB-75 CNS = system: SNB-75 CNS
SNB-19 CNS = system: SNB-19 CNS
U251 CNS = system: U251 CNS
PC-3 prostate = system: PC-3 prostate
SK-MEL-5 melanoma = system: SK-MEL-5 melanoma
UACC-62 melanoma = system: UACC-62 melanoma
LOX IMVI melanoma = system: LOX IMVI melanoma
SK-MEL-28 melanoma = system: SK-MEL-28 melanoma
SK-MEL-2 melanoma = system: SK-MEL-2 melanoma
SN12C renal = system: SN12C renal
UO-31 renal = system: UO-31 renal
TK-10 renal = system: TK-10 renal
ACHN renal = system: ACHN renal
CAKI-1 renal = system: CAKI-1 renal
CCRF-CEM leukemia = system: CCRF-CEM leukemia
MOLT-4 leukemia = system: MOLT-4 leukemia
SR leukemia = system: SR leukemia
A498 renal = system: A498 renal

Measured: growth

COc1cccc(NC(=O)c2sc3nc4c(cc3c2N)C(O)CCC4)c1 (stereo not given)
active: HT29 colon 4.69% | MOLT-4 leukemia 6.41% | SR leukemia 0.382%
inactive: SNB-75 CNS 44.6% | SNB-19 CNS 49.5% | U251 CNS 10.6% | PC-3 prostate 25.4% | SK-MEL-5 melanoma 25.1% | UACC-62 melanoma 48.9% | LOX IMVI melanoma 25.8% | SK-MEL-28 melanoma 56% | SK-MEL-2 melanoma 49.5% | SN12C renal 30.3% | UO-31 renal 40.3% | TK-10 renal 79.8% | ACHN renal 42% | CAKI-1 renal 34.4% | CCRF-CEM leukemia 11.2%

O=[N+]([O-])c1ccc(N/N=C/c2cccc3ccccc23)nc1
inactive: HT29 colon 97.1% | SNB-75 CNS 93.2% | SNB-19 CNS 99.2% | U251 CNS 93% | PC-3 prostate 90.7% | SK-MEL-5 melanoma 100% | UACC-62 melanoma 91.4% | LOX IMVI melanoma 97.1% | SK-MEL-28 melanoma 111% | SK-MEL-2 melanoma 103% | SN12C renal 103% | UO-31 renal 86.9% | TK-10 renal 100% | ACHN renal 91.8% | A498 renal 106% | CCRF-CEM leukemia 14.9% | MOLT-4 leukemia 57.3% | SR leukemia 79.4%

Cn1c([N+](=O)[O-])cnc1/C=C1\Oc2cc(Cl)ccc2C1=O
inactive: SNB-75 CNS 65.6% | SNB-19 CNS 15.6%
active: HT29 colon -25.4% | U251 CNS -9% | PC-3 prostate -12.5% | SK-MEL-5 melanoma -77.4% | UACC-62 melanoma 7.22% | LOX IMVI melanoma -60.3% | SK-MEL-28 melanoma -9.7% | SK-MEL-2 melanoma -55.2% | SN12C renal -15.1% | UO-31 renal -35.2% | TK-10 renal -24.4% | ACHN renal 6.42% | CAKI-1 renal -21.1% | CCRF-CEM leukemia -0.667% | SR leukemia 8.29%

Nc1c(C(=O)Nc2cccc(F)c2)sc2nc3c(cc12)C(=O)CCC3
inactive: HT29 colon 16.7% | SNB-75 CNS 24.9% | SNB-19 CNS 48.9% | U251 CNS 32.1% | PC-3 prostate 20.7% | SK-MEL-5 melanoma 43.2% | UACC-62 melanoma 43.4% | LOX IMVI melanoma 46.5% | SK-MEL-28 melanoma 49.7% | SK-MEL-2 melanoma 43.3% | SN12C renal 37.4% | UO-31 renal 56.1% | TK-10 renal 85.5% | ACHN renal 53.6% | CAKI-1 renal 28% | CCRF-CEM leukemia 17.9% | MOLT-4 leukemia 66.3% | SR leukemia 16.1%

CC/C(C)=C(\C)C(=O)O
inactive: HT29 colon 106% | SNB-75 CNS 94.5% | SNB-19 CNS 112% | U251 CNS 105% | PC-3 prostate 104% | SK-MEL-5 melanoma 103% | UACC-62 melanoma 112% | LOX IMVI melanoma 92.7% | SK-MEL-28 melanoma 111% | SK-MEL-2 melanoma 102% | SN12C renal 111% | UO-31 renal 78.4% | TK-10 renal 105% | ACHN renal 116% | CAKI-1 renal 95.5% | A498 renal 110% | MOLT-4 leukemia 101% | SR leukemia 107%

N#Cc1ncc(-c2cc(F)c(F)c(F)c2)c(NC2CCCCCC2)n1
inactive: HT29 colon 97.6% | SNB-75 CNS 65.1% | SNB-19 CNS 90.9% | U251 CNS 50.2% | PC-3 prostate 77.1% | SK-MEL-5 melanoma 93% | UACC-62 melanoma 84.8% | LOX IMVI melanoma 84.9% | SK-MEL-28 melanoma 94.1% | SK-MEL-2 melanoma 96.2% | SN12C renal 83.6% | UO-31 renal 89.4% | TK-10 renal 105% | ACHN renal 92.6% | CAKI-1 renal 92.9% | CCRF-CEM leukemia 83.9% | MOLT-4 leukemia 78.1% | SR leukemia 78.8%

COc1cc(-c2cc(/C=C/C(=O)c3ccc(Cl)c(Cl)c3)[nH]n2)cc(OC)c1OC
inactive: HT29 colon 58.3% | SNB-75 CNS 75.4% | SNB-19 CNS 68% | U251 CNS 43.8% | PC-3 prostate 55% | SK-MEL-5 melanoma 84.1% | UACC-62 melanoma 81.6% | LOX IMVI melanoma 29.6% | SK-MEL-28 melanoma 96.1% | SK-MEL-2 melanoma 86.7% | SN12C renal 64.3% | UO-31 renal 54.1% | ACHN renal 81.5% | CAKI-1 renal 82.9% | A498 renal 70.6% | MOLT-4 leukemia 54.4%
active: CCRF-CEM leukemia 3% | SR leukemia -6.68%

O=c1[nH]c(-c2ccc(Cl)cc2)nc2sc3c(c12)CCCC3
inactive: HT29 colon 106% | SNB-75 CNS 57.9% | SNB-19 CNS 76.6% | U251 CNS 54.3% | PC-3 prostate 93.2% | SK-MEL-5 melanoma 75.9% | UACC-62 melanoma 55.8% | LOX IMVI melanoma 48.9% | SK-MEL-28 melanoma 107% | SK-MEL-2 melanoma 102% | SN12C renal 52.5% | UO-31 renal 78.8% | ACHN renal 53.3% | CAKI-1 renal 13.4% | A498 renal 86.6% | CCRF-CEM leukemia 12.3% | MOLT-4 leukemia 49.4%
active: SR leukemia 0.705%

Cc1ccc(-c2n[nH]c(=O)c3noc(-c4ccc(C)cc4)c23)cc1
inactive: SNB-19 CNS 56% | U251 CNS 27.7% | PC-3 prostate 28% | SK-MEL-5 melanoma 15.9% | UACC-62 melanoma 28.6% | LOX IMVI melanoma 44% | SK-MEL-28 melanoma 52% | SN12C renal 47% | UO-31 renal 20.3% | ACHN renal 33.9% | CAKI-1 renal 16.9% | A498 renal 13.8% | CCRF-CEM leukemia 17.5% | MOLT-4 leukemia 44.2% | SR leukemia 10.2%
active: HT29 colon 6.9% | SNB-75 CNS -15% | SK-MEL-2 melanoma 9.04%

COc1ccc(C(=O)/C=C/c2cc(-c3cc(OC)c(OC)c(OC)c3)n[nH]2)cc1
inactive: SNB-75 CNS 43.6% | SNB-19 CNS 47.8% | PC-3 prostate 20.5% | SK-MEL-5 melanoma 57.2% | UACC-62 melanoma 52.3% | SK-MEL-28 melanoma 79.4% | SK-MEL-2 melanoma 70.4% | SN12C renal 25.1% | ACHN renal 58.6% | A498 renal 62.2%
active: HT29 colon 1.28% | U251 CNS -2.19% | LOX IMVI melanoma -11.6% | UO-31 renal 5.28% | CAKI-1 renal 4.76% | CCRF-CEM leukemia -35.9% | MOLT-4 leukemia 3.23% | SR leukemia -39.7%

O=C1NC(=O)N(Cc2ccccc2)CC1Br (stereo not given)
inactive: HT29 colon 77.3% | SNB-75 CNS 91.4% | SNB-19 CNS 90.6% | U251 CNS 59.6% | PC-3 prostate 73.1% | SK-MEL-5 melanoma 77.5% | UACC-62 melanoma 72.8% | LOX IMVI melanoma 25.8% | SK-MEL-28 melanoma 97.7% | SK-MEL-2 melanoma 70.4% | SN12C renal 56.3% | UO-31 renal 77.6% | TK-10 renal 86.3% | ACHN renal 70.5% | A498 renal 129% | CCRF-CEM leukemia 13% | MOLT-4 leukemia 57.7% | SR leukemia 19.7%

COc1cc(C(=O)/C=C/c2cc(-c3cc(OC)c(OC)c(OC)c3)n[nH]2)cc(OC)c1OC
active: HT29 colon -47.5% | U251 CNS -57.9% | LOX IMVI melanoma -62.7% | SK-MEL-28 melanoma -59.5% | SK-MEL-2 melanoma 4.38% | SN12C renal 2.09% | UO-31 renal -77.2% | ACHN renal -25.8% | CAKI-1 renal 8.9% | CCRF-CEM leukemia -23.8% | MOLT-4 leukemia 7.64% | SR leukemia -7.98%
inactive: SNB-75 CNS 54.9% | SNB-19 CNS 55.4% | PC-3 prostate 12.9% | SK-MEL-5 melanoma 21.3% | UACC-62 melanoma 51% | A498 renal 29.2%

C=C1c2c(C)nn(-c3ccc(OC)cc3)c2N(C)C23C[C@@H]1C1(C)c4c(C)nn(-c5ccc(OC)cc5)c4N(C)C(C)(C[C@H]12)C3 (stereo not given in full)
active: PC-3 prostate -4.74% | CAKI-1 renal 2.18% | SR leukemia 3.27%
inactive: HT29 colon 19.4% | SNB-75 CNS 59.6% | SNB-19 CNS 46.8% | U251 CNS 32.1% | SK-MEL-5 melanoma 16.1% | UACC-62 melanoma 26.9% | LOX IMVI melanoma 18.4% | SK-MEL-28 melanoma 56.8% | SK-MEL-2 melanoma 37.2% | SN12C renal 23.8% | UO-31 renal 16.2% | ACHN renal 33.8% | A498 renal 40.2% | CCRF-CEM leukemia 21.7% | MOLT-4 leukemia 14.9%

CC(=O)c1nc2ccccc2n1CCNC(N)=O
inactive: HT29 colon 35.9% | SNB-75 CNS 24% | SNB-19 CNS 91.7% | U251 CNS 69.8% | PC-3 prostate 72% | SK-MEL-5 melanoma 82.7% | UACC-62 melanoma 86.6% | LOX IMVI melanoma 62.4% | SK-MEL-28 melanoma 89.6% | SK-MEL-2 melanoma 84% | SN12C renal 89.6% | UO-31 renal 78.8% | ACHN renal 91.3% | CAKI-1 renal 105% | A498 renal 78.8% | CCRF-CEM leukemia 68.3% | MOLT-4 leukemia 77.2% | SR leukemia 43.5%

COc1ccc(-n2c(SCc3cc(OC)c(OC)c(OC)c3)nc3ccc(C)cc3c2=O)cc1
inactive: HT29 colon 21.9% | SNB-75 CNS 44.4% | SNB-19 CNS 83.7% | U251 CNS 69.1% | PC-3 prostate 75% | SK-MEL-5 melanoma 54.9% | UACC-62 melanoma 56.7% | LOX IMVI melanoma 63% | SK-MEL-28 melanoma 74% | SK-MEL-2 melanoma 64.8% | SN12C renal 82.2% | UO-31 renal 47.2% | TK-10 renal 94.2% | ACHN renal 66.7% | CAKI-1 renal 54.2% | A498 renal 38% | MOLT-4 leukemia 56% | SR leukemia 23%

COc1ccc(-c2cc(/C=C/C(=O)c3cc(OC)c(OC)c(OC)c3)[nH]n2)cc1OC
inactive: SNB-75 CNS 17.8% | SNB-19 CNS 25.5% | PC-3 prostate 24.7% | SK-MEL-5 melanoma 27.4% | UACC-62 melanoma 50.8% | SK-MEL-2 melanoma 69.9%
active: HT29 colon -53.9% | U251 CNS -77.6% | LOX IMVI melanoma -79% | SK-MEL-28 melanoma -66.8% | SN12C renal 8.28% | UO-31 renal -92.1% | TK-10 renal -33.2% | ACHN renal -61.9% | CAKI-1 renal 4.66% | CCRF-CEM leukemia 4.09% | MOLT-4 leukemia 3.41% | SR leukemia 3.11%

CN(CCc1ccccn1)c1ccccc1
inactive: HT29 colon 102% | SNB-75 CNS 92% | SNB-19 CNS 102% | U251 CNS 96.4% | PC-3 prostate 101% | SK-MEL-5 melanoma 103% | UACC-62 melanoma 98% | LOX IMVI melanoma 102% | SK-MEL-28 melanoma 101% | SK-MEL-2 melanoma 101% | SN12C renal 104% | UO-31 renal 97.9% | TK-10 renal 104% | ACHN renal 102% | A498 renal 109% | MOLT-4 leukemia 59.9% | SR leukemia 87.5%
active: CCRF-CEM leukemia -0.411%
